Screening results from PubChem BioAssay.
GoLoco inh red – qHTS Assay for Inhibitors of RGS12 GoLoco Motif Activity (Red Fluorophore). hit rate 0.44% among 230,000. Gai1:RGS12 GoLoco peptide FP, rhodamine, 10 min. Potency, µM (doses to about 61.6 µM), hits mostly inhibitors; active = well fitted inhibition curve with a large enough effect, not every such curve was filed as active; inactive = no such curve, though single readings can be large or run the other way; note: nearly all actives have a fitted effect of over 30% in size
Target sequence (P63096 whole entry, looked up): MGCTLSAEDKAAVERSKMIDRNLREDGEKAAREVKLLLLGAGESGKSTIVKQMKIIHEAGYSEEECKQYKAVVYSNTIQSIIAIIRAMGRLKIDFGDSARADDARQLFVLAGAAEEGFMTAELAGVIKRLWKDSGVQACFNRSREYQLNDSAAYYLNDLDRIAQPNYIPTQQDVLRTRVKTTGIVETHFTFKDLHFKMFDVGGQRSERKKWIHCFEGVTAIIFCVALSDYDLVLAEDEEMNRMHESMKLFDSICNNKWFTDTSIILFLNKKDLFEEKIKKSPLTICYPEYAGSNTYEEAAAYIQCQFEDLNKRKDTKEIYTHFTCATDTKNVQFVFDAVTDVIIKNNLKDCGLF
HttQ103 aggreg – qHTS Multiplex Assay to Identify Dual Action Probes in a Cell Model of Huntington: Aggregate Formation (GFP); PC12 HttQ103-GFP aggregates, Acumen cytometry, 40 h; Potency, µM (titrated, usually from 46.1 µM), hits mostly inhibitors; hit rate 1.1% among 220,000; AID 1688, 2009; note: nearly all actives have a fitted effect of over 60% in size
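Huntingtin Q103 exon 1–GFP aggregates in induced PC12 cells (100 nM tebufenozide) were quantified by cytometry from lysates, with compounds dosed in titration.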
ALDH1A1 inh – qHTS Assay for Inhibitors of Aldehyde Dehydrogenase 1 (ALDH1A1). hit rate 7.3% among 220,000. Potency, µM (series often up to 75.3 µM), usual class: inhibitors. Aldehyde dehydrogenase 1A1 (Homo sapiens), P00352. Purified ALDH1A1, NADH fluorescence, propionaldehyde substrate; active = well fitted inhibition curve with a large enough effect, not every such curve was filed as active; inconclusive = small, poorly fitted or top-dose-only effect, or another doubt; inactive = no such curve, though single readings can be large or run the other way
HTT ATP protect – qHTS Multiplex Assay to Identify Dual Action Probes in a Cell Model of Huntington: Cytoprotection (ATP) | PC12 HTT-Q103 induced, cytoprotection, ATP luminescence, 40 h | Potency, µM (series often up to 56.4 µM), actives largely listed as activators | hit rate 0.14% among 230,000 | AID 1471, 2008; note: nearly all actives have a fitted effect of over 45% in size
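Readout: ATPlite luminescence (ATP level). Model: stable PC12, inducible Htt exon1 Q103-GFP. Inducer: tebufenozide, 100 nM final. Compounds: dose series. No G418 in medium.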
HPGD block – qHTS Assay for Inhibitors of HPGD (15-Hydroxyprostaglandin Dehydrogenase); hit rate 4.3% among 150,000; Potency, µM, most hits filed as inhibitors; purified HPGD, NADH fluorescence kinetic, PGE2 substrate; AID 894, 2007; active = well fitted inhibition curve with a large enough effect, not every such curve was filed as active; inconclusive = small, poorly fitted or top-dose-only effect, or another doubt; inactive = no such curve, though single readings can be large or run the other way
Target sequence (P15428 whole entry, looked up): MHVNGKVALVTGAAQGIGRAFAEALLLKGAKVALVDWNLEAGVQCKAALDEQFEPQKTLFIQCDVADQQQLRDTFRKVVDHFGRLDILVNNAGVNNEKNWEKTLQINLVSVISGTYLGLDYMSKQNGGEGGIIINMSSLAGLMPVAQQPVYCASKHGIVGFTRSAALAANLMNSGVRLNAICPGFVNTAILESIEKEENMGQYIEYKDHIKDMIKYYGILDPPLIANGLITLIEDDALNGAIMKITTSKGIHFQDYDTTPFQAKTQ
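NADH formation kinetics: reaction with 30 uM PGE2 and 1 mM NAD+ (final), 20 nM enzyme, Tris-HCl pH 8 with Tween 20, after 15 min compound preincubation at room temperature. Fluorescence change, last versus first of five reads.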
PNC assembly inh – High Content Assay for Compounds that inhibit the Assembly of the Perinucleolar Compartment; PC3M PTB-GFP, PNC prevalence imaging, 16 h; active compounds read low; AID 2417, 2010; activity change (PNC), negative = inhibition, % at 10 µM; hit rate 3.1% among 140,000;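 active = readout at or below -70, meaning at least 70% loss of cells showing the perinucleolar compartment, a nuclear body marking cancer cells; inconclusive = readout between -30 and a set limit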
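Read-out is percentage of cells bearing a perinucleolar compartment, from automated 20x imaging of fixed, Hoechst-stained PC3M PTB-GFP cells. Cells were seeded 4 h, then exposed 16 h to compound (23 nl of library stock) in duplicate plates.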
Each line names hits and unclear results; the compound was inactive in the other large screens. This is a sample that favours compounds with a hit; in the whole collection about 11% have one here. Unless noted, calls come from the whole dose curve; as a rule, active = well fitted curve in the direction sought with a large enough effect; inconclusive = small, poorly fitted or top-dose-only effect, or another doubt; inactive = no such curve, though single readings can be large; an effect the other way counts as inactive or inconclusive.

Cc1ccc(S(=O)(=O)CC2CSc3nc4ccccc4n32)cc1 (stereo not given)	HttQ103 aggreg 7.1µM, HTT ATP protect 4µM
Cn1c(=O)c2c(nc(CN3CCN(C(=O)c4ccco4)CC3)n2CCCc2ccccc2)n(C)c1=O	ALDH1A1 inh 1.26µM
CC(C)(C)Nc1oc(-c2ccccc2)nc1-c1ccccc1	none (no result: HttQ103 aggreg, PNC assembly inh)
Cc1ccc(NC(=O)c2ccc3ncsc3c2)cc1S(=O)(=O)N(C)C	none (no result: ALDH1A1 inh, HPGD block, PNC assembly inh)
CC1CC2(CC(C)(C(=O)CSc3n[nH]c(-c4ccccc4Cl)n3)OC2=O)C(=O)O1 (stereo not given)	ALDH1A1 inh 17.8µM, HPGD block inconclusive
COCCCN1C(=O)C(O)=C(C(=O)c2ccco2)C1c1ccccc1 (stereo not given)	ALDH1A1 inh 28µM, PNC assembly inh inconclusive
CO[C@H]1C[C@@H]2CC[C@@H](C)[C@@](O)(O2)C(=O)C(=O)N2CCCC[C@H]2C(=O)O[C@H](C(C)C[C@H]2CC[C@@H](O)[C@H](OC)C2)CC(=O)[C@H](C)/C=C(\C)[C@@H](O)[C@@H](OC)C(=O)[C@H](C)C[C@H](C)/C=C/C=C/C=C/1C (stereo not given in full)	none (no result: HttQ103 aggreg, HPGD block, PNC assembly inh)
COc1ccc(C(=O)Cc2ccc3c(c2)OCO3)c(O)c1	HPGD block inconclusive
CCOc1ccc(CNC(=S)N/N=C/c2cccnc2)cc1	PNC assembly inh inconclusive
CC(C)n1nnnc1-c1ccc(Cl)cc1	none (no result: HPGD block, PNC assembly inh)
C=CCC(O)(C#Cc1ccccc1)c1ccccc1 (stereo not given)	none (no result: HttQ103 aggreg, PNC assembly inh)
CN(C)S(=O)(=O)c1ccc(C(=O)Nc2ccc(S(=O)(=O)NC3=NCCCCC3)cc2)cc1	ALDH1A1 inh inconclusive
COc1ccc(/C=C2\C(=O)N(c3c(Cl)cc(Cl)cc3Cl)N=C2NC(=O)c2cccc([N+](=O)[O-])c2)cc1	ALDH1A1 inh inconclusive, HPGD block 22.4µM
C/C(=N\NC(=O)CN1CCN(S(=O)(=O)c2ccc(C)cc2)CC1)c1ccc(O)cc1	none (no result: ALDH1A1 inh, HPGD block, PNC assembly inh)
CC(C)Cn1c(N)c(C(=O)COC(=O)c2cc(-c3ccccc3)nc3ccccc23)c(=O)n(C)c1=O	ALDH1A1 inh inconclusive, HPGD block inconclusive
O=C(CSc1nc2ncc(Br)cc2[nH]1)Nc1ccc2c(c1)OCO2	ALDH1A1 inh 25µM (no result: GoLoco inh red, HPGD block)
O=C1CN(C(=O)COc2ccc(Br)cc2Br)c2ccccc2N1	none (no result: HPGD block, PNC assembly inh)
CCCn1nc([N+](=O)[O-])c(C(C#N)c2nc3ccccc3o2)c(Cl)c1=O (stereo not given)	HttQ103 aggreg inconclusive, ALDH1A1 inh inconclusive, PNC assembly inh inconclusive
CC(=O)c1sc(N/N=C\c2cccc(Br)c2)nc1C	ALDH1A1 inh 25µM, HPGD block 28µM, PNC assembly inh -85
COc1ccc(C(=O)OCC(=O)Nc2ccc(Cl)c(C(F)(F)F)c2)c(OC)c1OC	PNC assembly inh inconclusive
Cn1cc(Cl)c(C(=O)NC2CCCCCC2)n1	none
CCCCN(C)C(=O)c1nc2ccccn2c1CN1CCN(c2ccccn2)CC1	none (no result: HPGD block, PNC assembly inh)
CCN(CC)S(=O)(=O)c1cnccc1N1CCN(c2cccc(Cl)c2)CC1	none (no result: HTT ATP protect)
CCOc1cnn(-c2cc(Oc3ccc(C)cc3)ncn2)c(=O)c1Cl	ALDH1A1 inh 11µM
O=[N+]([O-])c1ccc2[nH]ncc2c1	none (no result: HPGD block, PNC assembly inh)
Cc1cc(NC(=O)c2ccc3c(c2)OCCO3)ccc1NC(=O)c1ccco1	none (no result: HPGD block, PNC assembly inh)
Cc1cc(C(F)F)nn1CC(=O)Nc1cc([N+](=O)[O-])ccc1F	none (no result: HTT ATP protect)
COc1ccc(N=C2SC(CC(=O)Nc3ccccc3)C(=O)N2CCN2CCOCC2)cc1 (stereo not given)	none (no result: HPGD block, PNC assembly inh)
CN(C)c1ccc(C(=O)c2ccc(N(C)C)c3ccccc23)cc1	HttQ103 aggreg inconclusive, PNC assembly inh -103
Cc1nc(NC(=O)CCl)sc1C(=O)N(C)C	ALDH1A1 inh 31.6µM (no result: HPGD block, PNC assembly inh)
CCC(C)N1C(=O)CN(C2CCCCCC2)C(=O)C1c1ccccc1F (stereo not given)	ALDH1A1 inh 16µM (no result: HPGD block, PNC assembly inh)
CCn1c2ccccc2c2cc(N=C3SC(CC(=O)Nc4ccccc4OC)C(=O)N3CCOC)ccc21 (stereo not given)	PNC assembly inh -98
CSc1cc(/C=N/O)c(SC)s1	HttQ103 aggreg 12.6µM, ALDH1A1 inh inconclusive, HPGD block 11.2µM
COC(=O)C/C=C/C(C)C(OCc1cccc(Br)c1)C(C)C(OC)C1CCCCC1 (stereo not given)	none (no result: GoLoco inh red, HttQ103 aggreg, HPGD block, PNC assembly inh)
COc1ccc(/C=C2\CCc3c2nc2ccccc2c3C(=O)O)cc1OC	none (no result: ALDH1A1 inh, HPGD block, PNC assembly inh)
O=C1CN(C(=O)c2ccccc2F)c2ccccc2N1	HttQ103 aggreg inconclusive, PNC assembly inh inconclusive
Nc1nc2c([nH]c(=O)n2C2OC(CO)C(O)C2O)c(=O)[nH]1 (stereo not given)	none (no result: HttQ103 aggreg, HTT ATP protect, PNC assembly inh)
Clc1ccc(-c2nnc(COc3ncnc4ccccc34)o2)cc1	HttQ103 aggreg inconclusive (no result: HPGD block, PNC assembly inh)
CCn1cc(S(=O)(=O)N2CCN(Cc3ccc(F)cc3)CC2)cn1	none (no result: HPGD block, PNC assembly inh)
O=C(CSc1nc2ccc(Cl)cc2[nH]1)c1ccc2c(c1)OCO2	ALDH1A1 inh 17.8µM, PNC assembly inh inconclusive
CC(C)(O)C1Cc2cc(/C=C/C(=O)O)c(O)cc2O1 (stereo not given)	GoLoco inh red 28µM, ALDH1A1 inh inconclusive (no result: HPGD block, PNC assembly inh)
CC(C)(C)C(=O)NCC12C=CC(O1)C1C(=O)N(c3ccccc3)C(=O)C12 (stereo not given)	HttQ103 aggreg inconclusive, ALDH1A1 inh 1.41µM, HPGD block 20µM
Cc1cc(CNC(=O)c2cccnc2Cl)c2ccccc2n1	none (no result: HPGD block, PNC assembly inh)
